The target in one experiment is Albumin (Bos taurus) (UniProt P02769). The experiment is described as follows: compounds binding labelled BSA control protein – biochemical, small-molecule microarray, Alexa647 label, 635/667 nm fluorescence, artefact control for SMM control protein annotation, profiling panel (AID 1118).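 Also: score merges 667 nm emission intensity and signal-to-noise per printed compound spot.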 The conditions noted are these: BSA-A647 binding, fluorescence 635 nm, higher = more signal.

A short description of experiment [1]: probe aXIP binding to arrayed compounds – biochemical, NeuroSMM set, 635/667 nm fluorescence, primary screen (AID 1119).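 Also: probe is the protein aXip251-270 applied at 1 µg/mL to compound-printed slides; binding of probe to printed compounds measured as 667 nm fluorescence plus signal to noise.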 Particulars: small-molecule microarray, higher = more signal, called active from +8 up or from −8 down.
Experiment [2] in a line: probe aNOTCH3 binding on compound microarray – biochemical, small-molecule microarray, 635/667 nm fluorescence, primary screen (AID 1120).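 Also: probe is a biotin-tagged antibody raised against NOTCH3 rather than NOTCH3 protein; score merges spot fluorescence near 667 nm with spot signal to noise.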 The conditions noted are these: higher = more signal.
Experiment [3] in a line: probe aNOTCH2 binding on compound microarray – biochemical, small-molecule microarray, 635/667 nm fluorescence, primary screen (AID 1121).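 Also: score merges feature fluorescence read at 667 nm with its signal to noise.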 Particulars: higher = more signal.
Experiment [4] concerns the target Carbonic anhydrase 2 (Homo sapiens) (UniProt P00918). The experiment is described as follows: compounds binding carbonic anhydrase 2 – biochemical, small-molecule microarray, Alexa647-labelled CAII, profiling panel (AID 1122). The conditions noted are these: CAII-A647 binding fluorescence, higher = more signal.
A short description of experiment [5]: COS7 lysate on small-molecule microarray, probe aHis, 635 nm (AID 1123).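 Also: z-score combines 667nm fluorescence intensity with signal-to-noise per printed compound spot.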 The conditions noted are these: COS7 cell lysate, fluorescence, higher = more signal.
The nature of experiment [6]: probe aLAP1 signal on lysate-treated microarray – cell lysate, small-molecule microarray, COS7 lysate, primary screen (AID 1124).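 Also: lysate comes from COS7 cells expressing LAP1 and is applied at 0.3 µg/mL; score merges spot fluorescence near 667 nm with signal-to-noise over triplicate slides.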 The conditions noted are these: probe aLAP1, fluorescence, higher = more signal.
For a further experiment, the system named is Sam68 (KHDRBS1). The experiment is described as follows: compounds binding KHDRBS1 protein – biochemical, small-molecule microarray, 635 nm fluorescence, primary screen (AID 1125).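 Also: score merges 667 nm channel intensity with signal to noise over triplicate slides.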 Particulars: higher = more signal.
Experiment [7] relates to Chordin-like protein 2 (CHRDL2). The experiment is described as follows: compounds binding chordin-like 2 – biochemical, small-molecule microarray, 635 nm fluorescence, primary screen (AID 1126).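 Also: printed compound slides probed with Chrdl2 protein at 4 µg/mL for 1 h at 4 C; score merges 667 nm emission intensity with signal to noise over three replicate slides.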 The conditions noted are these: fluorescence 635 nm, higher = more signal.
The target in experiment [8] is Concanavalin-A (Canavalia ensiformis) (UniProt P02866). Kind of experiment: compounds binding concanavalin A lectin – biochemical, small-molecule microarray, Alexa647 label, 635 nm, artefact control for SMM control protein annotation, primary screen (AID 1127).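 Also: z combines 667 nm emission intensity with signal-to-noise across three replicate slides.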 Particulars: ConA-A647 binding fluorescence, higher = more signal.

The source made the active and inactive calls.

Albumin (Bos taurus), sequence (P02769 whole entry, looked up): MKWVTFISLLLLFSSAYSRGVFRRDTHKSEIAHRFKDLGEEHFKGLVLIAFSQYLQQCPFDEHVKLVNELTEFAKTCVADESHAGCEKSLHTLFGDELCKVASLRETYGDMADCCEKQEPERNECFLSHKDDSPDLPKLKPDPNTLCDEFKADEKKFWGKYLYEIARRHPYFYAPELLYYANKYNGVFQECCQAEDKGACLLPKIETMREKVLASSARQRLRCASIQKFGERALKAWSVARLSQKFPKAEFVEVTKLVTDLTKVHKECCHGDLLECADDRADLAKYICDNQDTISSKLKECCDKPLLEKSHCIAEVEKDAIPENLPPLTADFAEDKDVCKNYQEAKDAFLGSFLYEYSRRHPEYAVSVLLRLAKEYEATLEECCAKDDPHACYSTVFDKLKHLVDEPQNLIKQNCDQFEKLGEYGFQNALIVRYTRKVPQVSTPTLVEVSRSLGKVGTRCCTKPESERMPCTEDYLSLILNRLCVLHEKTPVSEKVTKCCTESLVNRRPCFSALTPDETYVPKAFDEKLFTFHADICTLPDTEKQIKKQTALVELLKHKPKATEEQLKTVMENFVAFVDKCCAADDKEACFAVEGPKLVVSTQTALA
Concanavalin-A (Canavalia ensiformis), sequence (P02866 whole entry, looked up): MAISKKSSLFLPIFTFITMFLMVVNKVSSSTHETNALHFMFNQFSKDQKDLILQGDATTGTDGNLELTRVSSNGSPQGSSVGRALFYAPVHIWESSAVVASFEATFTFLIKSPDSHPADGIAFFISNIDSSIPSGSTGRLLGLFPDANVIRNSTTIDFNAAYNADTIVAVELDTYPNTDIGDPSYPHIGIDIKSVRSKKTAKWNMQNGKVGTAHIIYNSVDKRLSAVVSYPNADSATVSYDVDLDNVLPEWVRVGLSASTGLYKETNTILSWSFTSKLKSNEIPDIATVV

`CCN(CC)c1ccc(N2CC=CC34O[C@@H]5C=CCCOC(=O)C5[C@H]3C(=O)N(CCCCCO)[C@@H]4C2=O)cc1` (stereo not given in full): the composite z-score with Albumin (Bos taurus) is -0.515; in [2], 0.0522; in experiment [3] it was 0.396; in experiment [4] it was 0.285; in [5] it was 0.395; in experiment [6], 0.483. Further, the composite z-score with Sam68 (KHDRBS1) is 0.13; in [7], -0.218; in experiment [8], -0.459. Moreover, in experiment [1], the composite Z-score is 1.07 (inactive).
For the molecule `O=C1C2C=CC(C(O)c3ccc(F)cc3)N(Nc3ccccc3)C2C(=O)N1c1ccccc1` (stereo not given), the composite z-score is 0.843 with Albumin (Bos taurus); 0.189 in [2]; 0.0449 in [3]; 0.734 in [4]; 2.88 in experiment [5]; -0.364 in experiment [6]. Besides, the values for the composite z-score (in the experiment with Sam68 (KHDRBS1); in experiment [7]; in experiment [8]) were 0.654, -0.527 and -0.398, respectively. In addition, in [1], the composite Z-score was 0.121 (inactive).
For `COc1ccc([Si](C)(C)[C@@H]2[C@@H](CCn3cc([C@H](O)c4ccccc4)nn3)O[C@]3(C(=O)N(Cc4cccc(N5CCOC5=O)c4)c4ccccc43)[C@H]2C)cc1`, the composite z-score in the experiment with Albumin (Bos taurus) was -0.424; in experiment [2], -0.259; in experiment [3] it was -0.175; in experiment [4], -0.208; in experiment [5], -0.359; in experiment [6] it was -0.0364. Further, the composite z-score in the experiment on Sam68 (KHDRBS1) was -0.217; in [7], -1.14; in experiment [8], -0.348. Further, the composite Z-score in [1] was 0.25 (inactive).
On to `CC(C)NC(=O)[C@@H]1c2ccccc2C(=O)N(Cc2ccccc2)[C@H]1c1ccc(CO)cc1`, for which the composite z-score with Albumin (Bos taurus) is -0.113; in [2], 0.0237; in experiment [3], -0.0638; in [4] it was 0.706; in experiment [5] it was 2.01; in experiment [6], 0.821. For the same molecule, the figures for the composite z-score (with Sam68 (KHDRBS1); in [7]; in experiment [8]) were -0.598, -1.38 and -0.717, respectively. Further, the composite Z-score in experiment [1] is 0.601 (inactive).
Regarding `COCCOC(=O)N1C(=O)[C@@]2(c3cc(C#CCCO)ccc31)[C@H](c1ccccc1OCCO)N1[C@H](c3ccccc3)[C@H](c3ccccc3)OC(=O)[C@H]1[C@@H]2C(=O)N1CCN(c2ncccn2)CC1`, the composite z-score with Albumin (Bos taurus) worked out at 0.602; in experiment [2] it was 0.413; in [3] it was 0.123; in experiment [4] it was 0.539; in experiment [5], 2.02; in experiment [6], 0.505. Moreover, the results for the composite z-score (in the experiment on Sam68 (KHDRBS1); in [7]; in experiment [8]) were 1.12, 0.52 and 1.15, respectively. Moreover, the composite Z-score in experiment [1] was 0.341 (inactive).
For the molecule `COc1ccc(CCN2C(=O)[C@@]3(Cc4ccccc42)c2ccccc2C(=O)N(Cc2ccccc2Cl)[C@H]3c2ccc(CO)cc2)cc1`, the composite z-score was -0.091 with Albumin (Bos taurus); -0.125 in experiment [2]; -0.137 in experiment [3]; 0.855 in experiment [4]; -0.247 in experiment [5]; 0.296 in experiment [6]. The values for the composite z-score (in the experiment with Sam68 (KHDRBS1); in experiment [7]; in [8]) were -0.383, -1.06 and -0.199, respectively. Further, the composite Z-score in experiment [1] is -0.0503 (inactive).
On to `Cc1ccc(S[C@]2(C(=O)NC3CC3)CC(=O)N(Cc3ccccc3)[C@@H]2c2ccc(CO)cc2)cc1`, for which the composite z-score in the experiment with Albumin (Bos taurus) was 0.391; in [2] it was -0.284; in experiment [3], 0.125; in experiment [4], 0.27; in experiment [5] it was 2.78; in [6], 0.677. Besides, the composite z-score in the experiment on Sam68 (KHDRBS1) was -0.664; in experiment [7] it was -1.49; in experiment [8], -0.788. Also, the composite Z-score in experiment [1] is 0.225 (inactive).
With `Cc1c(NC(=O)CC#N)c(=O)n(-c2ccccc2)n1C`, the composite z-score is 0.407 in the experiment with Albumin (Bos taurus); 0.0876 in experiment [2]; -0.193 in [3]; -0.064 in experiment [4]; 0.0776 in experiment [5]; 0.037 in experiment [6]. The values for the composite z-score (with Sam68 (KHDRBS1); in [7]; in [8]) were 0.529, 0.563 and 0.0636, respectively. The composite Z-score in experiment [1] is 0.676 (inactive).
For the molecule `COc1ccc(C#Cc2ccc3c(c2)[C@]2(C(=O)N3)[C@H](C(=O)NC[C@H](O)c3ccccc3)[C@H]3C(=O)O[C@H](c4ccccc4)[C@H](c4ccccc4)N3[C@@H]2c2ccccc2OCCO)cc1`, the composite z-score is 0.566 with Albumin (Bos taurus); 0.175 in [2]; -0.0157 in experiment [3]; 0.575 in [4]; 1.8 in experiment [5]; 1.03 in experiment [6]. For the same molecule, the composite z-score in the experiment on Sam68 (KHDRBS1) was 1.29; in experiment [7], 0.469; in experiment [8], 1.14. In [1], the composite Z-score is 0.29 (inactive).
For `COc1ccc(C#Cc2ccc3c(c2)[C@]2(C(=O)N3)[C@H](c3ccc(O)cc3)N3[C@H](c4ccccc4)[C@H](c4ccccc4)OC(=O)[C@H]3[C@@H]2C(=O)NC[C@H](O)c2ccccc2)cc1`, the composite z-score was 0.363 with Albumin (Bos taurus); 0.0319 in experiment [2]; -0.189 in experiment [3]; 0.295 in [4]; 2.78 in [5]; 0.0766 in [6]. In addition, the composite z-score in the experiment on Sam68 (KHDRBS1) worked out at 0.81; in experiment [7], 0.0813; in experiment [8] it was 1.17. Besides, the composite Z-score in experiment [1] is -0.118 (inactive).
Turning to `C=CC(=C)C1=CCO[C@@H]1[C@H]1CCCN1S(=O)(=O)c1ccccc1[N+](=O)[O-]`, the composite z-score is 0.656 with Albumin (Bos taurus); 0.117 in experiment [2]; -0.0926 in experiment [3]; 0.481 in [4]; 0.158 in experiment [5]; -0.262 in experiment [6]. Moreover, the composite z-score in the experiment with Sam68 (KHDRBS1) amounted to 0.471; in [7] it was 1.04; in experiment [8] it was 1.1. In addition, the composite Z-score in [1] was 0.0499 (inactive).
Regarding `Cc1ccc([C@H]2C(C(=O)O)=C[C@@H](C)N2S(=O)(=O)c2ccc(C)cc2)cc1`, the composite z-score in the experiment with Albumin (Bos taurus) is 0.892; in experiment [2] it was -0.0918; in experiment [3], 0.069; in [4], 0.866; in experiment [5], 2.6; in [6], 0.166. In addition, the composite z-score is 0.821 with Sam68 (KHDRBS1), -1.55 in [7] and -0.72 in experiment [8]. Moreover, the composite Z-score in experiment [1] was 0.24 (inactive).
For `COC(=O)c1ccc(C(O)C2C=CC3C(=O)N(C)C(=O)C3N2NC(=O)OC(C)(C)C)o1` (stereo not given), the composite z-score worked out at 0.538 with Albumin (Bos taurus); 0.178 in [2]; 0.135 in [3]; 0.436 in experiment [4]; 0.489 in [5]; 0.734 in experiment [6]. Besides, the composite z-score with Sam68 (KHDRBS1) is 0.94; in experiment [7], -0.0987; in experiment [8] it was 0.494. Further, the composite Z-score in [1] is 1.02 (inactive).
